HT1080NT lethal = qHTS for induction of synthetic lethality in tumor cells producing 2HG: qHTS for the HT-1080-NT fibrosarcoma cell line; Potency, µM (highest dose often 46.1 µM), most hits filed as cytotoxic; HT-1080-NT fibrosarcoma viability, CellTiter-Glo ATP luminescence, 48 h; actives 1.6% (n = 360,000);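 note: NT is the 2HG producing partner of a matched IDH1 knockdown line; nearly all actives have a fitted effect of over 55% in size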
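Read-out is CellTiter-Glo luminescence after 10 minutes at room temperature, following 48 hours' compound treatment of HT-1080-NT cells (750 cells/well, RPMI, 5% FBS, 37 degrees C).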
DT40 TDP1 no CPT = qHTS for Inhibitors of human tyrosyl-DNA phosphodiesterase 1 (TDP1): qHTS in cells in absence of CPT; DT40 Tdp1-/- hTDP1 cells, no CPT, ATP luminescence, 48 h; Potency, µM (series often up to 46.2 µM), usual class: inhibitors; actives 15% (n = 420,000); note: nearly all actives have a fitted effect of over 55% in size
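Seeded 400 DT40-hTDP1 cells/well (vehicle DMSO, no 20 nM CPT); pinned compounds; ≥48 hr at 37 °C; CellTiter-Glo luminescence as viability measure.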
TGFb inhibitor = qHTS for Inhibitors of TGF-b | HepG2 CAGA-GFP TGF-b/SMAD3 reporter, GFP fluorescence, 18 h; TGF-beta stimulated, 500 pg/mL final | Potency, µM (titrated, usually from 46.1 µM), most hits filed as inhibitors | actives 1.2% (n = 410,000); note: nearly all actives have a fitted effect of over 65% in size
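Using HEPG2 CAGA-GFP reporter cells at 1000 cells/well, we pinned test compounds, stimulated with recombinant TGF-beta (500 pg/mL final) and measured total well GFP after 18 h.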
TDP1 cell CPT = qHTS for Inhibitors of human tyrosyl-DNA phosphodiesterase 1 (TDP1): qHTS in cells in presence of CPT; Potency, µM (doses to about 46.2 µM), most hits filed as inhibitors; actives 12% (n = 420,000); chicken DT40 Tdp1-/-;hTDP1 cells + 20 nM CPT, ATP luminescence, 48 h; note: nearly all actives have a fitted effect of over 55% in size
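Chicken DT40 Tdp1-/- cells stably complemented with human TDP1 were seeded at 400 cells/well in medium containing 20 nM camptothecin, exposed to pin-transferred compounds, and grown at 37 °C for at least 48 hr. Viability was read as ATP luminescence.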
HT1080 IDH1KD tx = qHTS for induction of synthetic lethality in tumor cells producing 2HG: qHTS for the HT-1080-IDH1KD cell line. Potency, µM (doses to about 46.1 µM), most hits filed as cytotoxic. HT-1080 IDH1 knockdown viability, ATP luminescence, 48 h. actives 2% (n = 360,000)
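CellTiter-Glo luminescence after 48 h compound exposure at 37 degrees C of IDH1-knockdown HT-1080 cells in 5% FBS RPMI. %Activity scaled between DMSO wells and cell-free media wells, with curves fitted and assigned curve classes.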
HepG2 tox-1 = qHTS for Inhibitors of TGF-b: Cytotox Counterscreen. HepG2 CAGA-GFP viability, ATP luminescence, 18 h. actives 0.76% (n = 410,000). AID 588856, 2011. Potency, µM (doses to about 46.1 µM), hits mostly cytotoxic
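HepG2 CAGA-GFP cells (1000/well, DMEM with 1% FBS) received compound, then TGF-beta at 500 pg/mL final, and were incubated 18 hours at 37 degrees C. Viability was read by CellTiter-Glo luminescence. Media-only wells were set as complete cell-killing and DMSO as no toxicity.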
TGFb CAGA inh = qHTS for Inhibitors of TGF-b: Confirmation of Cherry Picks; shares compounds with TGFb inhibitor; HepG2 CAGA-GFP TGF-b reporter, GFP fluorescence, 18 h; cells stimulated with TGF-beta, 500 pg/mL; actives 63% (n = 1,600); Potency, µM (top dose mostly 46.1 µM), hits mostly inhibitors; note: nearly all actives have a fitted effect of over 65% in size
HepG2 tox-2 = qHTS for Inhibitors of TGF-b: Cytotox Counterscreen for Cherry Picks; Potency, µM (highest dose often 46.1 µM), most hits filed as inhibitors; actives 27% (n = 1,600); HepG2 CAGA-GFP viability, ATP luminescence, 18 h; cells stimulated with TGF-beta, 500 pg/mL; shares compounds with TGFb inhibitor; AID 720535, 2013; note: nearly all actives have a fitted effect of over 70% in size
CCL64 TGFb inh = qHTS for Inhibitors of TGF-b: CCL64 Cells Orthogonal Assay for Cherry Picks; AID 720536, 2013; CCL64 CAGA-GFP reporter, TGF-b stimulated, GFP fluorescence, 18 h; actives 41% (n = 1,600); shares compounds with TGFb inhibitor; Potency, µM (top dose mostly 46.1 µM), usual class: inhibitors; note: nearly all actives have a fitted effect of over 65% in size
COP TGFb inh = qHTS for Inhibitors of TGF-b: Hit Validation in HepG2 Cells using COP promoter | AID 720537, 2013 | Potency, µM (doses to about 46.1 µM), usual class: inhibitors | shares compounds with TGFb inhibitor | actives 3% (n = 1,600) | HepG2 COP-GFP TGF-b reporter, GFP fluorescence, 18 h; cells stimulated by added recombinant TGF-beta; note: nearly all actives have a fitted effect of over 70% in size
Numbers stand for hits; - = inactive; ? = inconclusive; . = not tested or not shown. In the library only some 17% were active in any assay of this set; here they are far more common. Calls come from the whole dose curve; as a rule, active = well fitted curve in the direction sought with a large enough effect; inconclusive = small, poorly fitted or top-dose-only effect, or another doubt; inactive = no such curve, though single readings can be large; an effect the other way counts as inactive or inconclusive.

SMILES | HT1080NT lethal | DT40 TDP1 no CPT | TGFb inhibitor | TDP1 cell CPT | HT1080 IDH1KD tx | HepG2 tox-1 | TGFb CAGA inh | HepG2 tox-2 | CCL64 TGFb inh | COP TGFb inh
CC(=O)Nc1ccc2c(c1)-c1ccc(F)cc1C2 | - | ? | 10µM | ? | - | - | ? | ? | - | -
CC(C)C(c1nnnn1C1CCCCC1)N1CCc2ccccc2C1 (stereo unspecified) | ? | ? | - | - | - | - | . | . | . | .
COCCN(Cc1cc2cc3c(cc2nc1Cl)OCO3)C(=O)c1ccc(C)cc1 | - | 13µM | ? | ? | - | - | ? | - | - | -
O=C1Nc2ccccc2N=C(c2ccc3c(c2)OCO3)C1N(C(=O)c1ccc2ccccc2c1)C1CC1 (stereo unspecified) | ? | 20.6µM | 12.6µM | 16.4µM | ? | - | 23.1µM | ? | 16.4µM | -
CC[C@H](C)[C@@H]1OC(=O)[C@@H](C)[C@@H](CC)NC(=O)[C@H](C)N(C)C(=O)C(C)(C)C(=O)C(C)NC(=O)[C@H](Cc2ccccc2)N(C)C(=O)[C@H](C(C)C)N(C)C(=O)CNC(=O)[C@H](CC(C)C)N(C)C(=O)CNC1=O (stereo partly specified) | 1.3µM | 0.184µM | 3.55µM | 0.13µM | 0.92µM | - | 7.31µM | ? | 5.8µM | -
COc1ccc(CCNC(=O)c2ccc(-c3ccc([N+](=O)[O-])cc3Cl)o2)cc1OC | - | 8.2µM | 10µM | 7.3µM | - | - | 21µM | ? | 9.2µM | -
C/C(=N/NC(=O)c1ccc(C(C)(C)C)cc1)c1ccccn1 | 7.31µM | 0.231µM | ? | 0.461µM | 5.8µM | - | 2.59µM | ? | 9.2µM | -
CC(=O)Nc1cc(OC(C)=O)c2nonc2c1OC(C)=O | 6.3µM | 18µM | 2.8µM | ? | 3.5µM | 6.3µM | 4.1µM | 7.3µM | 21µM | 9.2µM
CS(=O)(=O)N1CCN(c2ccc(NC(=O)c3ccc([N+](=O)[O-])o3)cc2)CC1 | ? | 7.3µM | 4µM | 2.6µM | ? | 5.6µM | 2.9µM | 15µM | ? | -
COc1ccc(OCc2cc(C(=O)N[C@H]3CCCCNC3=O)no2)c(Cl)c1 | - | - | - | - | - | - | . | . | . | .
COc1ccc(OCCOc2ccc(C)nc2[N+](=O)[O-])cc1 | - | - | - | - | - | - | . | . | . | .
CCc1cc(-c2[nH]ncc2-c2nc3ccccc3n2C)c(O)cc1O | - | ? | - | - | - | - | . | . | . | .
COc1ccc(-c2nnc(SCC(=O)NC3CCCC3)n2C)cc1 | - | - | - | - | - | - | . | . | . | .
CCOc1ccccc1NC(=O)C1CCN(S(C)(=O)=O)CC1 | - | - | - | ? | - | - | . | . | . | .
CC(OC(=O)c1cc(S(=O)(=O)N2CCOCC2)ccc1F)C(=O)NCC1CCCCC1 (stereo unspecified) | - | ? | - | - | - | - | . | . | . | .
Cc1cccc(C)c1NS(=O)(=O)c1ccc(-c2cnc(C3CC3)o2)cc1 | 0.082µM | 0.116µM | 3.98µM | 0.0058µM | 0.164µM | - | 2.59µM | ? | 0.82µM | -
C/C(=N\NC(=O)C1COc2ccccc2O1)c1ccccn1 (stereo unspecified) | ? | 2.91µM | ? | 5.8µM | ? | - | 20.6µM | - | ? | -
O=C1NCCN1CCNc1nc(NCc2ccccc2)nc2ccsc12 | - | ? | 7.9µM | ? | - | - | 15µM | ? | ? | -
Cc1ccc(NC(=S)NCCc2c[nH]c3ccccc23)c(C)c1 | - | 20.6µM | 10µM | 13µM | - | - | - | - | ? | -
CC(C)(C)c1ccc(OCCNC(=S)Nc2ccccc2)cc1 | ? | 5.8µM | 14.1µM | 2.91µM | 16.4µM | - | ? | ? | ? | -
CN1CCc2ccc(NC(=O)c3ccc(C(F)(F)F)cc3)cc2C1 | - | - | ? | - | - | - | . | . | . | .
Cc1noc(C)c1-c1cncnc1-n1ccnc1 | . | - | . | - | . | . | . | . | . | .
COc1ccc(Cl)cc1Cn1c(C)c(C(=O)NCc2ccc(F)cc2)sc1=O | - | ? | 14µM | ? | ? | - | ? | - | ? | -
CCN(C(=O)c1cc2c(C)nc3ccccc3c2o1)c1cc(Cl)ccc1OC | ? | 4.6µM | 10µM | 5.2µM | ? | - | ? | - | ? | -
Cc1ccc(/C=C(\NC(=O)c2ccc(C)cc2)C(=O)NCCCn2ccnc2)cc1 | - | - | - | - | - | - | . | . | . | .
SMILES | HT1080NT lethal | DT40 TDP1 no CPT | TGFb inhibitor | TDP1 cell CPT | HT1080 IDH1KD tx | HepG2 tox-1 | TGFb CAGA inh | HepG2 tox-2 | CCL64 TGFb inh | COP TGFb inh
CCOC(=O)c1ccc(CN(Cc2ccc(F)cc2)S(=O)(=O)c2ccc(F)cc2)cc1 | . | ? | - | - | . | - | . | . | . | .
CCCN(C(=O)c1cc2ccc3cccnc3c2[nH]1)c1ccc(F)cc1 | . | - | - | - | . | - | . | . | . | .
O=C(c1ccc(Cl)cc1)C(CN1CCCCC1)c1ccccc1 (stereo unspecified) | 5.8µM | 2.06µM | 5.62µM | 1.64µM | 2.59µM | 5.62µM | 13µM | 18.4µM | 2.31µM | ?
COc1ccc(-c2cc(C(=O)Nc3c(C)nn(Cc4ccc(C)cc4)c3C)no2)cc1OC | . | - | - | ? | . | - | . | . | . | .
COC(=O)c1ccccc1NC(=O)c1cc2nc(-c3ccc(OC)cc3)cc(C(F)(F)F)n2n1 | . | . | - | . | . | - | . | . | . | .
Cc1cc(=O)c2cc(Br)ccc2n1CC(=O)NCc1ccccc1 | - | ? | - | ? | - | - | . | . | . | .
Cc1cc(C)cc(NC(=O)N2CCC(N3CCCCC3)CC2)c1 | . | - | - | - | . | - | . | . | . | .

Compound activity (PubChem BioAssay)
